Source: PubChem BioAssay
Only some compounds are listed: those with a hit (about 19% of all), similar ones and a draw of the others.
HT1080NT lethal: qHTS for induction of synthetic lethality in tumor cells producing 2HG: qHTS for the HT-1080-NT fibrosarcoma cell line; HT-1080-NT fibrosarcoma viability, CellTiter-Glo ATP luminescence, 48 h; Potency, µM (doses to about 46.1 µM), without a hit: at the top dose activity, negative = less viability, most hits filed as cytotoxic; 360,000 compounds, 1.6% hits; AID 686970, 2013;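 also: NT is the 2HG producing partner of a matched IDH1 knockdown line; potency is read from the fitted curve at half-maximal effect; 0% = DMSO-treated cells and -100% = media-only wells without cells; nearly all actives have a fitted effect of over 55% in size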
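Compounds were tested in concentration-response format on HT-1080-NT cells for 48 hours at 37 degrees C. Cell viability came from CellTiter-Glo luminescence; curves were classified by r2, response magnitude and activity.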
TDP1 cell CPT: qHTS for Inhibitors of human tyrosyl-DNA phosphodiesterase 1 (TDP1): qHTS in cells in presence of CPT. Potency, µM (top dose mostly 46.2 µM), for the others: top-dose activity change, negative = growth inhibition, usual class: inhibitors. chicken DT40 Tdp1-/-;hTDP1 cells + 20 nM CPT, ATP luminescence, 48 h. 420,000 compounds, 12% hits; also: potency is read from the fitted curve at half-maximal effect; nearly all actives have a fitted effect of over 55% in size
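Chicken DT40 Tdp1-/- cells complemented with human TDP1, 400 cells/well, exposed to compounds plus 20 nM camptothecin for at least 48 h at 37 C; viability read as ATP content by CellTiter-Glo luminescence.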
IL1B secr inh: qHTS for Inhibitors of Inflammasome Signaling: IL-1-beta AlphaLISA Primary Screen; 360,000 compounds, 4.7% hits; THP-1 LPS/ATP IL-1B secretion, AlphaLISA, 16 h; hits give low values; activity change, % at 57.5 µM; in the data active = activity change below about -50%; inconclusive = mostly about -30% to -49%
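THP-1 cells pretreated 1 hr with compounds (up to 57.5 uM final), then stimulated with LPS (250 ng/mL final) plus ATP (1.25 mM final); secreted IL-1B measured by AlphaLISA after 16 hr, decreased signal indicating inhibition.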
HT1080 IDH1KD tx: qHTS for induction of synthetic lethality in tumor cells producing 2HG: qHTS for the HT-1080-IDH1KD cell line; 360,000 compounds, 2% hits; HT-1080 IDH1 knockdown viability, ATP luminescence, 48 h; Potency, µM (series often up to 46.1 µM), without a hit: at the highest dose activity, negative = toxicity, usual class: cytotoxic;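 also: potency is read from the fitted curve at half-maximal effect; 0% = DMSO wells and -100% = cell-free medium wells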
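After a 2 h attachment period, IDH1KD HT-1080 cells took pin-transferred compound for 48 h at 37 °C; ATP-based luminescence after 10 min room-temperature reagent incubation reported viability.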
DT40 TDP1 no CPT: qHTS for Inhibitors of human tyrosyl-DNA phosphodiesterase 1 (TDP1): qHTS in cells in absence of CPT; DT40 Tdp1-/- hTDP1 cells, no CPT, ATP luminescence, 48 h; Potency, µM (doses to about 46.2 µM), for the others: top-dose activity change, negative = growth inhibition, hits mostly inhibitors; 420,000 compounds, 15% hits; AID 686978, 2013; also: potency is read from the fitted curve at half-maximal effect; nearly all actives have a fitted effect of over 55% in size
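No-CPT arm: Tdp1-/-;hTDP1 DT40 cells (400/well) plus compounds, incubated ≥48 hr at 37 °C. Readout CellTiter-Glo luminescence.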
* = called active by the depositor; [ ] = remark or other dose. Unless noted, calls follow the shape of the dose curve; as a rule, active = well fitted curve in the direction sought with a large enough effect; inconclusive = small, poorly fitted or top-dose-only effect, or another doubt; inactive = no such curve, though single readings can be large; an effect the other way counts as inactive or inconclusive. Unless noted, % is scaled to controls: 0 for no effect and ±100 for the full control effect.

For O=C(Nc1ccc(F)cc1F)c1cc(Cl)sc1Cl the results were HT1080NT lethal 13.5%, TDP1 cell CPT -2.7%, IL1B secr inh -4.6, HT1080 IDH1KD tx 7.1% and DT40 TDP1 no CPT -20.5%.
`C=CCNC1=C(Cl)C(=O)N(c2cccc(Cl)c2Cl)C1=O` gave HT1080NT lethal 16.4%, TDP1 cell CPT 5.6%, IL1B secr inh 28.2, HT1080 IDH1KD tx 7.2% and DT40 TDP1 no CPT -15.4%.
Screening COc1ccc2c(c1)[nH]c1c(=O)n(CCC3=CCCCC3)cnc12 returned HT1080NT lethal 10.3%, TDP1 cell CPT inconclusive, IL1B secr inh -3.9, HT1080 IDH1KD tx 11.2% and DT40 TDP1 no CPT 23.1µM*.
Cc1ccc(-c2csc(NCCn3c(-c4ccncc4)nc4ccccc43)n2)cc1 was read as HT1080NT lethal -1.7%, TDP1 cell CPT inconclusive, IL1B secr inh 6.3, HT1080 IDH1KD tx -7.1% and DT40 TDP1 no CPT 23.1µM*.
For c1ccc(Cn2nnc3c(N4CCc5ccccc5C4)ncnc32)cc1 the results were HT1080NT lethal 17.4%, TDP1 cell CPT -12.2%, IL1B secr inh -11.2, HT1080 IDH1KD tx 9.5% and DT40 TDP1 no CPT inconclusive.
`CCc1noc(C)c1C(=O)Oc1ccc(N(C)S(=O)(=O)c2ccccc2)cc1` gave HT1080NT lethal -11.9%, TDP1 cell CPT 23.1µM*, IL1B secr inh inconclusive, HT1080 IDH1KD tx 0.0% and DT40 TDP1 no CPT 16.4µM*.
O=C1CCCc2oc3c(c21)CCCC3 was read as HT1080NT lethal -1.2%, TDP1 cell CPT 28.0%, IL1B secr inh 0.0, HT1080 IDH1KD tx 2.5% and DT40 TDP1 no CPT -8.6%.
`Cc1ccc(C(=O)Nc2ccc(NC(=O)c3ccco3)c(C)c2)cc1` gave HT1080NT lethal 8.0%, TDP1 cell CPT -4.5%, IL1B secr inh -59.3*, HT1080 IDH1KD tx -2.2% and DT40 TDP1 no CPT -18.1%.
Screening Cc1ccc(/C=C/C(=O)N2CCN(S(=O)(=O)c3c(C)c(C)cc(C)c3C)CC2)o1 returned HT1080NT lethal -20.2%, TDP1 cell CPT 23.1µM*, IL1B secr inh -28.8, HT1080 IDH1KD tx inconclusive and DT40 TDP1 no CPT 14.6µM*.
For O=C(O)Cc1ccc(-c2ccccc2-c2ccccc2)cc1 the results were HT1080NT lethal -1.5%, TDP1 cell CPT 14.6µM*, IL1B secr inh 17.1, HT1080 IDH1KD tx -2.7%[9.24 µM] and DT40 TDP1 no CPT 20.6µM*.
For CN1CCc2nc3ccc(Cl)cc3c(-c3ccccc3Cl)c2C1 the results were HT1080NT lethal -23.3%, TDP1 cell CPT inconclusive, IL1B secr inh -56.4*, HT1080 IDH1KD tx -19.7% and DT40 TDP1 no CPT inconclusive.
`COC1=C(Nc2ccccc2)C(=O)c2ccccc2C1=O` gave HT1080NT lethal inconclusive, TDP1 cell CPT 11.6µM*, IL1B secr inh inconclusive, HT1080 IDH1KD tx 13µM* and DT40 TDP1 no CPT 11.6µM*.
Cc1ccc(S(=O)(=O)N2CCOCC2)c2nsnc12 was read as HT1080NT lethal -0.8%, TDP1 cell CPT -9.5%, IL1B secr inh -22.0, HT1080 IDH1KD tx -0.7% and DT40 TDP1 no CPT -0.1%.
O=C1/C(=C\c2cccc(O)c2)SC(=S)N1Cc1ccccc1 was read as HT1080NT lethal 4.0%, TDP1 cell CPT inconclusive, IL1B secr inh -18.4, HT1080 IDH1KD tx 4.8% and DT40 TDP1 no CPT inconclusive.
Screening CCOC(=O)C1=CN(Cc2ccco2)S(=O)(=O)N(C)C1c1ccc(C(F)(F)F)cc1 (stereo unspecified) returned HT1080NT lethal 0.5%, TDP1 cell CPT inconclusive, IL1B secr inh 12.6, HT1080 IDH1KD tx -1.2% and DT40 TDP1 no CPT inconclusive.
For Cc1nn(-c2ccccc2)c2[nH]c(=O)c(CNc3ccc(N4CCOCC4)cc3)cc12 the results were HT1080NT lethal -23.6%, TDP1 cell CPT 18.4µM*, IL1B secr inh -7.7, HT1080 IDH1KD tx inconclusive and DT40 TDP1 no CPT 18.4µM*.
Screening Nc1cc(C(=O)O)ccc1N1CCCCC1 returned HT1080NT lethal 18.0%, TDP1 cell CPT 0.3%, IL1B secr inh 18.0, HT1080 IDH1KD tx 14.5% and DT40 TDP1 no CPT -3.7%.
COc1cccc(CC2(CO)CCCN(Cc3ccc(OC)c(C)c3OC)C2)c1 (stereo unspecified) was read as HT1080NT lethal -13.0%, TDP1 cell CPT 18.4µM*, IL1B secr inh 0.0, HT1080 IDH1KD tx -9.5% and DT40 TDP1 no CPT 16.4µM*.
COc1ccc(C(=O)N2CCC[C@@]3(CCN(Cc4nccs4)C3)C2)cc1 was read as TDP1 cell CPT -29.0% and DT40 TDP1 no CPT -13.9%.
Screening Cc1cccc(-n2c(C)nc3cc(C(=O)N4CCOCC4)ccc32)c1 returned HT1080NT lethal 5.0%, TDP1 cell CPT -21.6%, IL1B secr inh -9.6, HT1080 IDH1KD tx 5.2% and DT40 TDP1 no CPT -13.7%.
For CC(c1ccccn1)N(C)C(=O)c1ccc2nc(Cc3ccccc3F)oc2c1 (stereo unspecified) the results were HT1080NT lethal 4.5%, TDP1 cell CPT -11.5%, IL1B secr inh inactive, HT1080 IDH1KD tx 0.7% and DT40 TDP1 no CPT inconclusive.
Screening Cc1csc2nc(-c3ccc(NS(=O)(=O)c4cc(F)ccc4F)cc3)cn12 returned TDP1 cell CPT -9.9% and DT40 TDP1 no CPT -21.8%.
O=C(c1cc(COc2c(F)cccc2F)on1)N1CCC(c2ccccc2F)C1 (stereo unspecified) was read as HT1080NT lethal 28.4%, TDP1 cell CPT -0.8%, IL1B secr inh inconclusive, HT1080 IDH1KD tx 18.3% and DT40 TDP1 no CPT inconclusive.
CC(C)Cn1c(N)c(C(=O)COC(=O)c2cccc(F)c2)c(=O)n(C)c1=O was read as HT1080NT lethal -1.5%, TDP1 cell CPT inconclusive, IL1B secr inh 9.0, HT1080 IDH1KD tx -6.5% and DT40 TDP1 no CPT inconclusive.
`O=C(c1ccc(N2C(=O)CCC2=O)cc1)N1CCCSC1=Nc1ccccc1` gave HT1080NT lethal 10.0%, TDP1 cell CPT -7.7%, IL1B secr inh 27.4, HT1080 IDH1KD tx -0.2% and DT40 TDP1 no CPT inconclusive.
COc1ccc(OC)c(-c2ccnc(-n3ncc(C(=O)NC(C)(C)CO)c3C3CC3)n2)c1 was read as TDP1 cell CPT -3.4%[9.04 µM] and DT40 TDP1 no CPT -14.3%.
`CC1=NN(C(=O)Cn2nc([N+](=O)[O-])c(Br)c2C)C(O)(C(F)(F)F)C1` (stereo unspecified) gave HT1080NT lethal 10.9%, TDP1 cell CPT 23.1µM*, IL1B secr inh 11.0, HT1080 IDH1KD tx 17.9% and DT40 TDP1 no CPT 20.6µM*.
Cc1ccccc1CS(=O)(=O)c1cn(CC(=O)N2CCC(C)CC2)c2ccccc12 was read as HT1080NT lethal 5.3%, TDP1 cell CPT -109.4%, IL1B secr inh 0.0, HT1080 IDH1KD tx 9.9% and DT40 TDP1 no CPT 13µM*.
`CCn1c(CC2C(=O)N(C)c3ccc(Br)cc32)nc2ccccc2c1=O` (stereo unspecified) gave TDP1 cell CPT 5.17µM* and DT40 TDP1 no CPT 1.46µM*.
C=CCn1c(SCC(=O)NCC2CCCO2)nc2scc(-c3ccc(OC)cc3)c2c1=O (stereo unspecified) was read as HT1080NT lethal -4.7%, TDP1 cell CPT inconclusive, IL1B secr inh 0.0, HT1080 IDH1KD tx -0.3% and DT40 TDP1 no CPT inconclusive.
Cn1c(=O)c(C(=O)c2ccc(S(C)(=O)=O)c(Cl)c2Cl)c(O)c2ccccc21 was read as HT1080NT lethal 1.5%, TDP1 cell CPT inconclusive, IL1B secr inh 22.3, HT1080 IDH1KD tx 0.8% and DT40 TDP1 no CPT inconclusive.
